BAZ2B inh = BAZ2B (human) inhibition | AlphaScreen BAZ2B-H3K14Ac peptide displacement | Potency, µM (highest dose often 114 µM), inactives show top-dose activity change, negative = inhibition, most hits filed as inhibitors | 360,000 compounds, 4.4% hits | Q9UIF8; note: % is set by controls: 0 for no effect and ±100 for the full control effect; nearly all actives have a fitted effect of over 60% in size
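In this displacement format the biotinylated H3(5-23) peptide acetylated at Lys14 serves as ligand at 50 nM, with BAZ2B at 50 nM in PBS pH 7.4 containing 0.01% Tween-20. Donor and acceptor beads are 10 ug/mL final.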
HP1b binding inh = inhibitors of HP1-beta chromodomain binding to methylated histone tails. P83916. AlphaScreen HP1-beta / biotin-H3K9me3 peptide binding. Potency, µM (titrated, usually from 114 µM), inactives show at the top dose activity change, negative = inhibition, hits mostly inhibitors. 390,000 compounds, 0.56% hits. AID 540317; note: nearly all actives have a fitted effect of over 70% in size
Target sequence (P83916 whole entry, looked up): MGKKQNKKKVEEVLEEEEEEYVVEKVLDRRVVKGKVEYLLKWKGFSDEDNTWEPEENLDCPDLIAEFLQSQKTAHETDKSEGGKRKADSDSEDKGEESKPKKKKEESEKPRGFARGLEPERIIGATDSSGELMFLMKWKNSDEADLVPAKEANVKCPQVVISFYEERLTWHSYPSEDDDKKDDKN
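HP1-beta protein (50 nM final) preincubated 30 min at room temperature with biotinylated H3(1-18)K9me3 peptide (50 nM) in PBS pH 7.4, 0.01% Tween-20, then compound added for 30 min. AlphaScreen streptavidin donor/nickel chelate acceptor beads (10 ug/mL final), 30 min dark, luminescence read.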
GLS inh = blocks human kidney-isoform glutaminase activity. AID 624170. O94925. 410,000 compounds, 0.21% hits. Potency, µM (top dose mostly 45.5 µM), for the others: top-dose activity change, negative = inhibition, usual class: inhibitors. GLS enzymatic activity, qHTS titration; note: % is set by controls: 0 for no effect and ±100 for the full control effect
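Assay buffer: 45 mM KH2PO4 pH 8.2, 0.02% Tween-20. hKGA acts on L-glutamine (1 mM solution added); product glutamate is reported by an oxidase/peroxidase Amplex Red coupling, with fluorescence taken at baseline and 30 min.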
G9a inh = blocks human histone lysine methyltransferase G9a. Q96KQ7. G9a H3K9 monomethylation, AlphaScreen, 2 h. Potency, µM (doses to about 102 µM), for the others: top-dose activity, negative = inhibition, most hits filed as inhibitors. 350,000 compounds, 8.8% hits. AID 504332; note: % is set by controls: 0 for no effect and ±100 for the full control effect; nearly all actives have a fitted effect of over 75% in size
Target sequence (Q96KQ7 913-1193 limits assumed): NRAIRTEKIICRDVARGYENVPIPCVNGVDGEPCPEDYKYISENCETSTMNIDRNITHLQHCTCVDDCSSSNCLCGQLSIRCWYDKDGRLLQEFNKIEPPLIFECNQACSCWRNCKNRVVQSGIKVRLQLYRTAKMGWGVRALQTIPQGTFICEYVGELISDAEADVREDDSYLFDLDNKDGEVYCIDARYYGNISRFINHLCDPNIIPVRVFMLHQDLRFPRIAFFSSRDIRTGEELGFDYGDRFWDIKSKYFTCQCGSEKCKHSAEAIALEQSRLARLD
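AlphaScreen detection with an anti-monomethyl H3K9 antibody quantified product after a 2 h room-temperature reaction containing 500 nM biotinylated H3K9 peptide, 20 µM SAM and 20 nM enzyme, which had been preincubated 15 min with compound.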
JMJD2A Tudor inh = inhibitors of human JMJD2A Tudor domain; O75164; AlphaScreen JMJD2A-Tudor / H3K4me3 peptide binding; Potency, µM (series often up to 114 µM), for inactives: at the highest dose activity change, negative = inhibition, actives largely listed as inhibitors; 390,000 compounds, 4.4% hits; AID 504339; note: % is set by controls: 0 for no effect and ±100 for the full control effect; nearly all actives have a fitted effect of over 50% in size
Starred values were filed as active, the others as inactive; ? = inconclusive; · = no result shown; [ ] = dose if it differs, or a comment. A selection: hits, their analogues and other compounds. The true share with any hit is near 10%. Calls come from the whole dose curve; as a rule, active = well fitted curve in the direction sought with a large enough effect; inconclusive = small, poorly fitted or top-dose-only effect, or another doubt; inactive = no such curve, though single readings can be large; an effect the other way counts as inactive or inconclusive. Potency is the fitted concentration of half-maximal effect.

SMILES	BAZ2B inh	HP1b binding inh	GLS inh	G9a inh	JMJD2A Tudor inh
COc1ccc(Cl)cc1NC(=O)CCn1nc(C)cc1C	70.8µM*	10.5%	-3.9%	-1.5%[59 µM]	?
CC(=O)N1CCc2cc(C(=O)CN3CCN(c4cccc(Cl)c4)CC3)ccc21	-11.7%	21.4%	0.8%	22.4µM*	-25.9%
CC1CC(C)C(=O)C(C(CC2CC(=O)NC(=O)C2)OC(=O)CC(=O)c2ccccc2)C1 (stereo not given)	·	11.3%[57 µM]	-2.7%	·	-6.2%
Cc1c(NC(=O)c2ccc(C(=O)Nc3c(C)n(C)n(-c4ccccc4)c3=O)cc2)c(=O)n(-c2ccccc2)n1C	9.7%	39.4%	0.3%	-10.1%[0.501 µM]	-3.3%
CC(=O)c1cccc(NC(=O)CSc2n[nH]c(=O)n2C2CC2)c1	·	5.1%	-14.5%	·	-11.7%
CC(=O)C1=C(O)C(=O)N(c2ccc(O)cc2)C1c1ccccc1F (stereo not given)	1.7%	8.3%	27.3%	79.4µM*	-19.6%
CN1CCc2cc(NC(=O)Nc3cccnc3)ccc21	·	·	·	43.9%[12.7 µM]	·
Cn1ccnc1SCC(=O)c1ccc(Cl)cc1	-37.4%	1.6%	1.4%	50.1µM*	-17.8%
Cc1ccc2[nH]c3c(=O)n(Cc4ccncc4)cnc3c2c1	50.1µM*	32.4%	0.4%	-4.8%	-10.5%
COc1cc(CNC(C)(C)C)cc(Br)c1OCc1cccs1	4.3%	-0.2%	4.9%	-1.3%[59 µM]	-26.8%
O=C(CSc1nnc(NC(=O)c2c(F)cccc2F)s1)NCc1ccco1	8.6%	18.9%	0.1%	44.7µM*	-15.5%
CCN1CCN(Cc2ccc(NC(=O)c3ccc(C)c(NC(=O)C(=O)c4c[nH]c5ccccc45)c3)cc2C(F)(F)F)CC1	12.6µM*	?	0.8%	50.1µM*	39.8µM*
O=C(O)/C=C/C(=O)NCc1cn(-c2ccccc2)nc1-c1cccc(Br)c1	9.0%	3.8%	-0.6%	35.5µM*	-11.3%
COC(=O)CCCCC(=O)C1C(=O)CC(C)(C)C(C(=O)OC)C1=O (stereo not given)	-1.1%	16.5%	1.2%	?	?
CC(C)(C)NC(=O)C(=O)NNC(=O)c1ccccc1	?	15.6%	2.7%	?	8.91µM*
O=C(NC(C(=O)c1ccccc1)n1c(=O)cc[nH]c1=S)c1ccccc1 (stereo not given)	0.8%	37.0%	44.5%	14.1µM*	?
Cc1cccc(C(=O)Nc2cccc(C(=O)OCc3cc(=O)n4nc(C5CC5)sc4n3)c2)c1	-2.3%	28.4%	3.5%	0.3%[12.7 µM]	7.3%
O=C(NC(c1ccccc1)c1ccccc1)c1ccccc1	·	28.9%[57 µM]	-1.9%	·	-9.0%
Cc1nc2scc(C)n2c(=O)c1S(=O)(=O)NC(C)c1ccccc1 (stereo not given)	-0.1%	13.7%	-24.6%	18.2%	25.1µM*
S=c1[nH]nc(COc2ccccc2)n1/N=C/c1ccc(Cl)c(Cl)c1	-14.8%	?	-0.6%	12.6µM*	?
CC(C)(C)c1ccc(C(=O)NNC(=S)NCC2CCCO2)cc1 (stereo not given)	-0.6%	34.3%	12.1%	-43.8%[59 µM]	-7.8%
CC(=O)C1=C(c2ccccc2)N(C(C)=O)n2c(nnc2C2CCCCC2)S1	6.1%	96.7%	-1.8%	-1.2%[59 µM]	11.4%
COc1ccc(C(OCC(O)CNCCc2ccc(S(N)(=O)=O)cc2)c2ccc(OC)cc2)cc1 (stereo not given)	-26.7%	10.5%	1.4%	-7.3%	-30.3%
OC[C@H]1O[C@@H](n2cnc3c(N[C@H]4C[C@H]5CC[C@@H]4C5)ncnc32)[C@H](O)[C@@H]1O	·	·	·	34.7%[59 µM]	·
Cc1ccsc1/C=N/Nc1nc2ccccc2[nH]1	-37.1%	-2.0%	32.7%	6.3%[59 µM]	?
SMILES	BAZ2B inh	HP1b binding inh	GLS inh	G9a inh	JMJD2A Tudor inh
c1ccc2c(OCCCCN3CCOCC3)cccc2c1	50.1µM*	?	5.4%	·	3.55µM*
COc1cc(OC)cc(-c2c(-c3cccs3)c3cc(-c4ccc(N(C)C)nc4)ccc3n2C)c1	56.2µM*	14.1%	-7.6%	3.1%[0.501 µM]	?
COc1ccc(NC(=S)NC2CCCCC2)c(OC)c1	?	?	-8.2%	50.1µM*	-29.6%
Cc1cc(C)nc(NS(=O)(=O)c2ccc(NC(=O)C3(c4ccccc4)CCCC3)cc2)n1	0.1%	9.8%	12.7%	56.2µM*	-19.9%
CC(C)c1ccc(N2C(=O)CSC23C(=O)N(Cc2ccccc2F)c2ccccc23)cc1 (stereo not given)	1.4%	58.0%	1.7%	7.1%[59 µM]	-14.1%
CCOc1cc(CNCc2ccc3c(c2)OCO3)ccc1OC	-26.1%	46.2%	-13.3%	9.0%[59 µM]	-11.3%
CCCCn1cnc2c1c(=O)n(C)c(=O)n2C	-2.3%	7.1%	-5.1%	6.4%[59 µM]	-13.5%
O=C(O)Cc1cc(F)c(S(=O)(=O)N2CCN(S(=O)(=O)c3ccc4c(c3)OCCO4)CC2)cc1F	·	·	·	·	-34.9%
O=C(N/N=C/c1ccc(O)cc1)c1cccc(N/N=C/c2ccc(O)cc2)c1	-24.3%	-20.4%	23.7%	10µM*	-14.0%[11.4 µM]
Cc1sc(NC(=O)CSc2n[nH]c(N)n2)c(C#N)c1C	·	-3.1%[57 µM]	-3.9%	·	-30.6%
O=C1C=CC(O)(c2cc(=O)c3c(O)cc(O)cc3o2)C=C1	-1.4%	20.8%	18.1%	44.7µM*	-22.5%
CC(C)CC(=O)N1CCN(Cc2ccc3ccccc3c2)CC1	?	?	6.1%	-2.6%[0.501 µM]	25.1µM*
CCCc1nc(N2CCN(S(=O)(=O)c3ccc(Cl)cc3)CC2)c2c(C)c(C)sc2n1	0.0%	18.3%	-14.9%	-13.7%	-10.7%
CCOc1ccc(-c2nonc2NC(=O)c2oc3ccc(Br)cc3c2C)cc1	3.0%	70.0%	1.2%	23.8%[59 µM]	-7.2%
COc1ccc(OC)c(Cc2nnc(CCC(=O)NC3C4CC5CC(C4)CC3C5)o2)c1 (stereo not given)	21.5%	33.0%	0.7%	42.6%[12.7 µM]	-7.7%
Cn1c(=O)c2cccnc2c(=O)n1C	·	·	14.0%	·	·
OC(COCc1ccccc1)CN1CCN(c2ccccc2)CC1 (stereo not given)	?	48.6%	46.7%	?	?
COc1ccc(S(=O)(=O)N2CCC(C(=O)N[C@H](C(=O)N3CCCCCC3)C(C)C)CC2)cc1	-4.0%	46.2%	0.2%	54.1%	-3.8%
CN(C)c1ccc(C(=O)c2ccc(O)cc2O)cc1	?	-6.6%	31.2%	-24.8%[59 µM]	-25.2%[57.1 µM]
COc1ccccc1N1CCN(S(=O)(=O)c2c(C(=O)N3CCOCC3)c(C)n(C)c2C)CC1	-22.2%	-22.6%	-14.2%	-2.8%[59 µM]	15.8µM*
C=CCn1c(O)c(N=NC(=S)Nc2ccc(OC)c(Cl)c2)c2ccccc21	7.94µM*	?	-5.1%	35.5µM*	?
CCc1ccc(NC(=O)Cn2ccn(-c3ccc(C)c(C)c3)c(=O)c2=O)cc1	-24.4%	49.9%	-1.1%	-25.3%[59 µM]	11.5%
Cc1c(C)n(Cc2ccccc2)c2ccc(C(=O)NCCCN3CCOCC3)cc12	?	-4.3%	2.9%	50.1µM*	50.1µM*
Cc1ccc(-c2cc(-c3ccccc3Cl)c(C#N)c(N)n2)o1	?	?	30.3%	?	?
Cc1cc(C)n2nc(SCC(=O)N3CCCC(C)C3)nc2n1 (stereo not given)	·	27.9%	0.7%	·	-11.6%
